D1 ag: Allosteric Agonists of the Human D1 Dopamine Receptor: qHTS | D(1A) dopamine receptor (Homo sapiens), P21728 | HEK293 T-REx D1 cells, calcium flux, agonist mode | activation, % at 2 µM | 360,000 tested, 1% active | AID 504660, 2011
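Inducible HEK293 T-REx D1 cells, force-coupled to calcium signalling, were plated at 4000 cells/well with tetracycline and held overnight at 30 C. After no-wash calcium dye loading, compound-evoked calcium rise over 180 s flagged agonists.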
TRHR ag: qHTS for Small Molecule Agonists and Allosteric Enhancers of Human TRH Receptor: Primary Screen for Agonists; 360,000 tested, 0.18% active; AID 493084, 2011; TRHR cells, calcium flux fluo-8, FDSS agonist mode; Thyrotropin-releasing hormone receptor (Homo sapiens), P34981; activation, % at 2 µM
Target sequence (P34981 whole entry, looked up): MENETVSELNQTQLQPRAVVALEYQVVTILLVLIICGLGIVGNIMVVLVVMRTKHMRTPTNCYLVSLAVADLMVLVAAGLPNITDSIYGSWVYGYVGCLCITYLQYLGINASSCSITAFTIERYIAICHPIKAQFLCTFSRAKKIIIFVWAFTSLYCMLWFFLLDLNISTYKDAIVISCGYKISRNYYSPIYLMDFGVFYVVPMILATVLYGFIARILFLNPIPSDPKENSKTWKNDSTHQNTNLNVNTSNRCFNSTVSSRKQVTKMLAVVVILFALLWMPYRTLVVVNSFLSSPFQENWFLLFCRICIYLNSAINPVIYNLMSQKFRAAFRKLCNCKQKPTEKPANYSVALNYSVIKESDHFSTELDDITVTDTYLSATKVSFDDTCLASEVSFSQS
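In this calcium-flux screen, cells bearing human TRHR are dye-loaded with fluo-8, baselined for 10 cycles, then exposed to library compounds; positive kinetic calcium responses during the agonist phase mark hits, with TRH as control.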
D1 antag: Antagonist of Human D 1 Dopamine Receptor: qHTS; D(1A) dopamine receptor (Homo sapiens), P21728; 360,000 tested, 3.2% active; AID 504652, 2011; activity change, negative = inhibition, % at 10 µM; HEK293 TREx D1 cells, calcium flux, dopamine EC80; active compounds read low; in the data active means activity change below about -30%
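Cells carrying a force-coupled, tetracycline-inducible human D1 receptor report calcium flux. Each well gets a 10 s baseline, compound with 180 s monitoring, then an EC80 dopamine stimulus with a second 180 s kinetic read.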
TRHR enhancer: qHTS for Small Molecule Agonists and Allosteric Enhancers of Human TRH Receptor: Primary Screen for Enhancers; enhancement, % at 2 µM; TRHR cells, fluo-8 calcium fluorescence, EC20 TRH enhancement; 360,000 tested, 0.66% active; AID 493056, 2011; Thyrotropin-releasing hormone receptor (Homo sapiens), P34981; in the data active means enhancement above about 30%
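TRHR-expressing cells loaded with fluo-8 calcium dye were read kinetically (ex 480/em 530) during compound addition, then stimulated with an EC20 of TRH (10 nM final). Enhancement of the Gq-mediated intracellular calcium response was scored.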
D1 potentiator: Potentiators of Human D1 Dopamine Receptor: qHTS. D(1A) dopamine receptor (Homo sapiens), P21728. HEK293 TREx D1 cells, calcium flux, dopamine EC20 potentiation. potentiation, % at 10 µM. 360,000 tested, 0.036% active. AID 504651, 2011; in the data active means potentiation above about 30%
Numbers stand for hits; n = inactive; x = no result given; ! = not confirmed by another sample. Most compounds without a hit are left out; they make up all but 4.7% or so of the library. Unless noted, no stated cut-off is given here; in the data, active means activation above about 30%; inactive means the rest.

SMILES | D1 ag | TRHR ag | D1 antag | TRHR enhancer | D1 potentiator
COc1ccc(-c2[nH]ncc2C(=O)NCc2cccc(F)c2)cc1 | n | n | n | 37.3 | n
C#CCOCCOCCOCCNc1nc(N2CCN(C(=O)CCCCCCCCCCNC(=O)Cn3cc(CCCCCN)nn3)CC2)nc(N2CCN(C(=O)CCCCCCCCCCNC(=O)Cn3cc(C[C@@H](C)O)nn3)CC2)n1 | n | n | n | n | 43
O=C(C1CCCO1)N1CCN(S(=O)(=O)c2ccc(Cl)cc2)CC1 (stereo not given) | n | n | -47 | n | n
CNC(=O)Nc1ccc2snnc2c1 | n | n | n | n | x
Cc1ccccc1-c1nc(CS(=O)(=O)CC(=O)NCc2cccc(Cl)c2)c(C)o1 | n | n | n | n | n
CCOc1ccc(/C=N/OCC(=O)NC(c2ccccc2)c2ccccc2)cc1 | 33 | n | n | n | n
COc1ccc(C(=O)Nc2nc3ccc(S(=O)(=O)N4CCCC4)cc3s2)cc1 | n | n | -32.3 | n | n
COc1ccc(NS(=O)(=O)c2ccc(NC(=O)C3CC3)cc2)cc1 | n | n | -87 | n | n
Cc1ccc(C2CC(c3ccco3)=NN2S(C)(=O)=O)cc1 (stereo not given) | n | n | -35 | n | n
CC1CCN(S(=O)(=O)c2cc(C(=O)Nc3ccc(Br)cc3F)n(C)c2)CC1 | n | n | -35.2 | n | n
Cc1cc(O)ccc1N/C=C1\CCCC1=O | n | n | n | n | n
O=[N+]([O-])c1ccc(OCCCCN2CCc3ccccc3C2)cc1 | n | n | -63 | n | n
Cc1oc2c(C)c3oc(=O)c(CC(=O)N4CCCCC4)c(C)c3cc2c1C | n | n | n | n | n
Nc1cccnc1Oc1ccc(F)cc1 | n | n | n | n | n
CCN(CC)C(=O)NC1CC2CCCC(C1)N2Cc1ccccc1 (stereo not given) | n | n | n | n | n
N#C/C(=C(/O)c1cccc(F)c1)c1nc2ccccc2s1 | n | n | -35 | n | n
CCN1CCN(C(c2ccc(F)cc2)c2sc3nc(-c4ccco4)nn3c2O)CC1 (stereo not given) | n | n | x | n | n
Oc1ccc(-c2nnc(Nc3cccc(O)c3)c3ccccc23)cc1 | n | n | n | n | n
CCOc1ccc(NC(=O)c2cccc3c(=O)c4c([nH]c23)CCCC4)cc1 | n | n | n | n | n
C=CCNC(=O)C1CC(=O)N(c2ccc(OCC(=O)Nc3ccc(C)cc3)cc2)C1 (stereo not given) | n | n | -30.9 | n | n
COc1cc(NC(=O)c2cc3ccccc3cc2O)c(OC)cc1Cl | n | n | -57.5 | n | n
CCN(C(=O)Cn1c(=O)oc2cc(S(=O)(=O)N3CCCCCC3)ccc21)c1cccc(C)c1 | n | n | n | n | n
CC1CN(c2ccc([N+](=O)[O-])c(NCCOc3ccccc3)c2)CCN1 (stereo not given) | 32.4 | n | n | n | n
COc1ccc(CCNCc2ccc(OCc3ccc(Cl)nc3)c(OC)c2)cc1OC | 59.3 | n | n | n | n
Cc1noc(Cn2c(=O)c3ccccc3n(CC(=O)Nc3ccc(C(C)C)cc3)c2=O)n1 | n | n | n | n | n
SMILES | D1 ag | TRHR ag | D1 antag | TRHR enhancer | D1 potentiator
CC1(c2ccc(OC(F)F)cc2)NC(=O)N(CC(=O)c2ccc3c(c2)OCO3)C1=O (stereo not given) | 47 | n | -43 | n | n
O=C(COC(=O)COc1cccc(F)c1)NCCC1=CCCCC1 | n | n | -31.7 | n | n
Cc1nnc(SC(C)C(=O)Nc2ccc(S(=O)(=O)N3CCCCC3)cc2)s1 (stereo not given) | n | n | n | n | n
Cc1cc(C(=O)N/N=C/c2ccccn2)n[nH]1 | n | n | -48 | n | n
CCc1ccc2c(CN(C)Cc3ccc(OC(F)F)c(OC)c3)cc(=O)oc2c1 | n | n | n | n | n
O=C(Nc1ccc(F)cc1)Nc1ccc2snnc2c1 | 48 | n | -31 | n | n
CC(C)(C)OC(=O)N1CCC(c2c(C(=O)Nc3ccc4c(c3)OCO4)cnn2-c2ccc(F)cc2F)CC1 | n | n | n | n | n
Cc1ccc(C)c(N2CCN(S(=O)(=O)c3c(C(=O)N4CCC(C)CC4)c(C)n(C)c3C)CC2)c1 | n | n | n | n | n
O=S(=O)(c1ccccc1)c1nnn2c1nc(Nc1ccccc1)c1cc(Cl)ccc12 | n | n | n | n | n
CCNC(=S)N(Cc1ccccc1)Cc1nc2ccccc2c(=O)[nH]1 | n | n | -31 | n | n
CCOC(=O)c1ccc(NC(=O)CCn2c(=O)c3cccn3c3ccccc32)cc1 | 85.8 | n | n | n | n
C/C(=N\NC(=O)c1nnn(-c2nonc2N)c1-c1ccc2c(c1)OCO2)c1ccc(C)cc1 | 104 | n | n | n | n
COc1ccccc1N1CCN(C(=O)c2ccco2)CC1 | n | n | n | 31 | n
CC1=C(C#N)C(NC(=O)c2cccc(Cl)c2)(C(F)(F)F)C(=O)N1 (stereo not given) | n | n | -30.6! | n | n
Cc1ccc(-n2c(SCc3ccccc3)nc3c([nH]c4ccccc43)c2=O)cc1 | n | n | -33 | n | n
O=C(/C=C/c1ccco1)Oc1cc(Br)cc(/C=N/NC(=O)c2ccccc2O)c1 | n | n | -35 | n | n
CC(=O)c1ccc(N2CCN(C(=O)c3ccc(OCc4c(C)noc4C)cc3)CC2)cc1 | n | n | -32.3 | n | n
O=C(COC(=O)c1ccc(O)cc1)NC1CCCC1 | n | n | n | n | n
Cc1ccc2scc(N3CCc4ccccc4C3)c(=O)c2c1 | n | n | n | n | n
Cc1nc(-c2ccc(F)cc2)c(CC(=O)N(C)CC(=O)Nc2ccccc2Cl)s1 | n | n | n | n | n
CCN(CCO)Cc1csc2cc(C)ccc12 | n | n | n | n | n
Cc1nc(-c2ccc(S(=O)(=O)N3CCN(c4cc(Cl)ccc4C)CC3)cc2)co1 | n | n | n | n | n
COc1cccc(NC(=O)CSc2ncc(S(=O)(=O)c3ccc(C)c(C)c3)c(=O)[nH]2)c1 | n | n | n | n | n
COc1ccc(Cl)cc1NC(=O)Cn1ncc2c3ccccc3n(Cc3ccccc3)c2c1=O | n | n | n | n | n
CCOC(=O)CSc1nnc(-c2c[nH]c3ccccc23)n1CC | n | n | n | n | x
COc1ccc(CNC(=O)COC(=O)c2cc3ccccc3o2)cc1 | n | n | n | n | n
CC1Cc2ccccc2N1CC(=O)N(C)c1c(N)n(Cc2ccccc2)c(=O)[nH]c1=O (stereo not given) | n | n | n | n | n
CS(=O)(=O)N1CCc2cc(C(=O)N3CCN(c4ccccc4)CC3)ccc21 | n | n | -64.7! | n | n

Screening data deposited in PubChem BioAssay by National Center for Advancing Translational Sciences (NCATS).
